From PubChem BioAssay (NCI) come the findings set out here.

The structures appear in SMILES notation. This is part of a sample that, as a whole, favours compounds with a hit. Of some 83,000 tested, about 20% had one in any assay.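 Values shown are percent growth following 48 h exposure of cells in 96-well plates to a single concentration of compound; below 10 was considered active.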 A number with no mark means an inactive call. The source made the active and inactive calls.

Some test systems named below: NCI-H23 lung; NCI-H226 lung; NCI-H322M lung; HOP-62 NSCLC; NCI-H460 lung; HOP-92 NSCLC; NCI-H522 lung; A549/ATCC NSCLC; 786-0 renal; COLO 205 colon; DU-145 prostate; K-562 leukemia; MALME-3M melanoma; MDA-MB-231 breast; RXF 393 renal; SF-268 CNS; SF-295 CNS; SF-539 CNS; UACC-257 melanoma; M14 melanoma.
Holding throughout (test): NCI-60 one-dose screen, 48 h (100 = growth as untreated, 0 = no growth, -100 = all killed)
Holding throughout (settings): 10 µM unless noted

Take `Cc1[nH]c(C(=O)Nc2ccc(C(N)=O)cc2OC(C)C)c(Cl)c1Cl`: the growth with NCI-H23 lung is 97.6%; in the test with NCI-H226 lung, 107%; with NCI-H322M lung it was 100%; in the test on HOP-62 NSCLC, 92.7%; in the test with NCI-H460 lung, 85.1%; in the test with HOP-92 NSCLC, 73.3%. In addition, the growth in the test on NCI-H522 lung was 91.7%; in the test with A549/ATCC NSCLC, 100%; with 786-0 renal it was 102%; with COLO 205 colon it was 115%; in the test on DU-145 prostate, 101%; with K-562 leukemia, 79.9%. Moreover, the growth in the test on MALME-3M melanoma was 101%; in the test on MDA-MB-231 breast it was 91.4%; with RXF 393 renal, 133%; in the test on SF-268 CNS, 97.5%; in the test with SF-295 CNS, 104%; with SF-539 CNS it was 92.8%. In addition, the values for the growth in the test with UACC-257 melanoma and with M14 melanoma were 106% and 108%, respectively.
In the case of `O=C1OCC2=C1C(c1cccc(F)c1)c1cc3c(cc1N2CCO)CCC3` (stereo not given), the growth in the test with NCI-H23 lung is 24.7%; with NCI-H226 lung, 39.6%; with NCI-H322M lung it was 40.9%; in the test on HOP-62 NSCLC it was 26.2%; with NCI-H460 lung it was 6.75% (active); in the test on HOP-92 NSCLC, 58.5%. Moreover, the growth in the test with NCI-H522 lung was 11.6%; with A549/ATCC NSCLC, 17.3%; with 786-0 renal it was 32.3%; in the test on COLO 205 colon, -25.6% (active); in the test on DU-145 prostate it was 2.44% (active); with K-562 leukemia, 9.4% (active). In addition, the growth is 50.9% in the test on MALME-3M melanoma; 26.9% with MDA-MB-231 breast; 32.3% with RXF 393 renal; 23.3% in the test with SF-268 CNS; -6.45% (active) in the test on SF-295 CNS; -28.9% (active) in the test on SF-539 CNS. In addition, the growth is 90.1% in the test with UACC-257 melanoma and 7.72% (active) in the test with M14 melanoma.
For the compound `CC(C)n1cc(C2=C(c3cccc4ccccc34)C(=O)NC2=O)c2cc(Br)ccc21`, the growth was 49% with NCI-H23 lung; 37.8% in the test with NCI-H226 lung; 87.5% in the test on NCI-H322M lung; 78.5% with HOP-62 NSCLC; 67.5% in the test with NCI-H460 lung; 158% with HOP-92 NSCLC. For the same compound, the growth was 79.9% in the test on NCI-H522 lung; 60.5% in the test on A549/ATCC NSCLC; 54.9% in the test with 786-0 renal; 62.2% in the test on COLO 205 colon; 71% with DU-145 prostate; 34.8% in the test with K-562 leukemia. For the same compound, the growth in the test with MALME-3M melanoma was 122%; with MDA-MB-231 breast it was 91.2%; in the test on RXF 393 renal, 24.4%; in the test on SF-268 CNS, 67.5%; in the test on SF-295 CNS, 63.9%; with SF-539 CNS it was 60.9%. Also, the growth with UACC-257 melanoma was 111%; in the test with M14 melanoma, 76.1%.
On to `CC(C)CCc1nc2ccc(NCc3ccc(OCCN4CCC(C)CC4)cc3)cc2[nH]1`, for which the growth with NCI-H23 lung is 94.9%; in the test with NCI-H226 lung, 67.4%; in the test with NCI-H322M lung, 99.2%; in the test with HOP-62 NSCLC, 83.6%; in the test with NCI-H460 lung, 100%; with HOP-92 NSCLC it was 53.5%. Also, the growth in the test with NCI-H522 lung was 102%; in the test with A549/ATCC NSCLC, 99.9%; in the test with 786-0 renal, 76.6%; in the test on COLO 205 colon, 66%; in the test with DU-145 prostate it was 89.4%; in the test with K-562 leukemia it was 20.4%. Moreover, the growth was 32% in the test on MALME-3M melanoma; 59.8% in the test with MDA-MB-231 breast; 61.6% with RXF 393 renal; 79.9% in the test with SF-268 CNS; 90.4% in the test on SF-295 CNS; 58% in the test with SF-539 CNS. Also, the growth was 96.3% with UACC-257 melanoma and 33.2% in the test on M14 melanoma.
As to `O=C(CSc1nnc(-c2ccc(Cl)c(Cl)c2)n1-c1ccccc1)Nc1ccc(C(=O)/C=C/c2ccc(Cl)cc2)cc1`, the growth with NCI-H23 lung is 95.4%; in the test with NCI-H226 lung, 89.1%; with NCI-H322M lung it was 96.9%; in the test with HOP-62 NSCLC it was 91.1%; in the test on NCI-H460 lung, 99.5%; in the test on HOP-92 NSCLC, 80.7%. In addition, the growth with NCI-H522 lung was 64.7%; in the test on A549/ATCC NSCLC, 68.9%; with 786-0 renal it was 88.6%; in the test on COLO 205 colon, 93.3%; in the test on DU-145 prostate, 98.3%; in the test on K-562 leukemia, 81.9%. Moreover, the growth in the test with MALME-3M melanoma is 94.6%; with MDA-MB-231 breast, 86.5%; with RXF 393 renal, 92.1%; in the test with SF-268 CNS it was 92.2%; in the test with SF-295 CNS it was 98.2%; in the test with SF-539 CNS it was 97.9%. For the same compound, the growth in the test with UACC-257 melanoma was 77.3%; in the test on M14 melanoma, 82.2%.
As to `O=C1c2cccnc2C(=O)c2c1c(C(=O)OCCCN1CCOCC1)c1ccccn21`, the growth in the test on NCI-H23 lung was -32.1% (active); with NCI-H226 lung, -6.42% (active); in the test with NCI-H322M lung, -51.5% (active); with HOP-62 NSCLC it was -25.6% (active); in the test with NCI-H460 lung, -60% (active); with HOP-92 NSCLC it was -20.6% (active). The growth in the test with NCI-H522 lung is -75.1% (active); in the test on A549/ATCC NSCLC it was -25% (active); with 786-0 renal it was -18.4% (active); in the test with COLO 205 colon, -75.8% (active); with DU-145 prostate it was -84.2% (active); with K-562 leukemia, -20.2% (active). For the same compound, the growth in the test on MALME-3M melanoma is -53.9% (active); with MDA-MB-231 breast it was 14.1%; in the test with RXF 393 renal, 3.94% (active); in the test with SF-268 CNS, 5.83% (active); in the test with SF-295 CNS it was -4.43% (active); with SF-539 CNS it was -43.2% (active). For the same compound, the results for the growth with UACC-257 melanoma and in the test on M14 melanoma were -85.6% (active) and -81.2% (active), respectively.
Take `COC(=O)c1nc(-c2ccc(C)cc2)oc1N1CCOCC1`: the growth is 106% in the test on NCI-H23 lung; 94% in the test on NCI-H226 lung; 105% in the test with NCI-H322M lung; 98.3% with HOP-62 NSCLC; 100% in the test on NCI-H460 lung; 102% in the test on HOP-92 NSCLC. Moreover, the growth was 90.7% in the test with NCI-H522 lung; 88.4% in the test with A549/ATCC NSCLC; 82.3% in the test on 786-0 renal; 111% in the test on COLO 205 colon; 98.1% in the test on DU-145 prostate; 95.6% in the test with K-562 leukemia. Besides, the growth with MALME-3M melanoma is 115%; with MDA-MB-231 breast, 105%; with RXF 393 renal it was 89.6%; in the test with SF-268 CNS, 98.1%; in the test on SF-295 CNS, 99%; in the test with SF-539 CNS, 95.9%. Also, the growth in the test on UACC-257 melanoma was 100%; in the test on M14 melanoma it was 102%.
For the compound `Cc1ccc(S(=O)(=O)N(CCC(=O)O)c2ccccc2)cc1`, the growth in the test with NCI-H23 lung was 112%; in the test on NCI-H226 lung it was 109%; in the test with NCI-H322M lung, 122%; in the test with HOP-62 NSCLC it was 96.2%; with NCI-H460 lung, 112%; with HOP-92 NSCLC, 102%. In addition, the growth in the test on NCI-H522 lung is 109%; in the test with A549/ATCC NSCLC it was 104%; in the test with 786-0 renal, 94.3%; in the test on COLO 205 colon, 132%; with DU-145 prostate, 111%; in the test with K-562 leukemia it was 93.4%. The growth was 142% in the test on MALME-3M melanoma; 114% in the test with MDA-MB-231 breast; 152% with RXF 393 renal; 102% in the test with SF-268 CNS; 111% with SF-295 CNS; 99.1% with SF-539 CNS. The figures for the growth with UACC-257 melanoma and with M14 melanoma were 102% and 107%, respectively.
